Results from PubChem BioAssay (NCATS).
Records with an inconclusive call do not appear. The source made the active and inactive calls. Unless noted, the call rests on the fitted dose curve; in most records, active means well fitted curve in either direction with a large enough effect (not every such curve was filed as active); inconclusive means small, poorly fitted or top-dose-only effect, or another doubt; inactive means flat fitted curve, though single readings scatter.

Legend:
[1] = target: Lysosomal acid glucosylceramidase (Homo sapiens) (UniProt P04062); assay: Glucocerebrosidase-p2 (AID 348; in the data active means potency below about 10 µM; further: potency means the concentration at half of the fitted maximal effect); details: purified GBA, blue fluorogenic substrate, 40 min
Method in brief: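 Normal human glucocerebrosidase (0.2 nM) with blue fluorogenic substrate (80 uM final) in citrate/phosphate pH 5.9 with 10mM sodium taurocholate, 0.01% tween-20; 40 min RT, NaOH/glycine stop; fluorescence Ex 365/Em 440; AC50 from a titration from 0.6 nM upwards.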

[2] = AP1 Signaling Pathway (AID 357); details: ME-180 AP-1-bla reporter, EGF-induced, beta-lactamase ratio, 5 h; at 7.69 µM (top of the series) unless noted; further: on the % scale 0 is the no-effect control and ±100 the full control effect
Method in brief: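 ME-180 cells with beta-lactamase reporter under AP-1 response element, stimulated with EC50 EGF; compounds tested in titration series, 5 h at 37 °C. CCF4 substrate added 2.5 h at room temperature; 460/530 nm emission ratio gave %activity and AC50.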

[3] = NFAT Signaling Pathway (AID 444); details: Jurkat NFAT-bla M1, carbachol, beta-lactamase ratio, 5 h; at 7.69 µM (top of the series) unless noted;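 further: carbachol stimulus at about its EC50 of 1 µM final; on the % scale 0 is the no-effect control and ±100 the full control effect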
Method in brief: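 Jurkat cells with NFAT-driven β-lactamase reporter and co-expressed M1 receptor, stimulated with carbachol (final 1 uM, ~EC50), compound titration, 5 h at 37 °C. CCF4 loaded 1 h at RT; 460/530 nm ratio gave %activity and AC50.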

[4] = Stat Signaling Pathway (AID 446); details: ME-180 (cervical carcinoma) SIE beta-lactamase reporter, IL-6 stimulated, 5 h; at 7.69 µM (top of the series) unless noted;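 further: ME-180 cervical cancer cells given 40 pM IL-6 alongside compound; SIE-controlled beta-lactamase reporter measured as 460/530 nm FRET emission ratio; on the % scale 0 is the no-effect control and ±100 the full control effect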
Method in brief: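 Normalization used AC90 stimulation (300 pM IL-6) and AC90 inhibition (125 nM pan-JAK inhibitor at 40 pM IL-6). The underlying signal is SIE-driven beta-lactamase in ME-180 cells after 5 h IL-6 exposure with compound.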

[5] = target: Glucocorticoid receptor (Homo sapiens) (UniProt P04150); assay: GR-GFP Redistribution (AID 450;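 active means compounds whose dose series gives a full or clear partial fitted curve of increased nuclear translocation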; further: potency means the concentration at half of the fitted maximal effect); details: U2OS GR-GFP nuclear translocation, laser cytometry, 2 h
[6] = target: Glucocorticoid receptor (Homo sapiens) (UniProt P04150); assay: GR-EFC Redistribution (AID 451; calls by dose curve; further: potency means the concentration at half of the fitted maximal effect); details: CHO-K1 GR-EFC translocation, beta-gal luminescence, 2 h
Method in brief: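 CHO-K1 cells expressing nuclear EA and GR-ED fragments of b-gal; compounds titrated up to 46 uM final, 2 h at 37 C. GR nuclear translocation read as complemented b-gal luminescence after 1 h RT detection.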

[7] = target: Mitogen-activated protein kinase 10 (Mus musculus) (UniProt Q61831); assay: JNK3 AlphaScreen Assay (AID 530); details: JNK3 lysate, c-Jun phosphorylation; series mostly up to 11.4 µM;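 further: kinase came from lysate of stimulated human HepG2 cells; signal reports phosphorylation of biotinylated GST-cJun 1-79 at Ser73 with 10 µM ATP; on the % scale 0 is the no-effect control and ±100 the full control effect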
Method in brief: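 Activity was read by AlphaScreen after JNK3-containing HepG2 lysate (cytokine pre-activated) phosphorylated biotinylated GST-cJun with 10 uM ATP at room temperature. Phospho-Ser73 cJun antibody with Protein-A acceptor beads provided detection.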

[8] = target: 3',5'-cyclic-AMP phosphodiesterase 4B (Homo sapiens) (UniProt Q07343); assay: qHTS Assay for Inhibitors of PDE-IV (AID 607; active means well fitted activation curve with a large enough effect in the main read-out, with a control signal flat, not every such curve was filed as active; further: % of control where 0% means no effect); details: HEK293 ACTOne CNG channel cells, membrane potential fluorescence; series mostly up to 22.9 µM
Method in brief: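 HEK293 ACTOne cells with CNG channel (1000/well), endogenous PDE4; membrane potential dye, compounds up to 22.9 uM final. Fluorescence Ex 535/Em 590; RO 20-1724 (100 uM final) as reference.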

Chain of Lysosomal acid glucosylceramidase (Homo sapiens) (P04062 whole entry, looked up): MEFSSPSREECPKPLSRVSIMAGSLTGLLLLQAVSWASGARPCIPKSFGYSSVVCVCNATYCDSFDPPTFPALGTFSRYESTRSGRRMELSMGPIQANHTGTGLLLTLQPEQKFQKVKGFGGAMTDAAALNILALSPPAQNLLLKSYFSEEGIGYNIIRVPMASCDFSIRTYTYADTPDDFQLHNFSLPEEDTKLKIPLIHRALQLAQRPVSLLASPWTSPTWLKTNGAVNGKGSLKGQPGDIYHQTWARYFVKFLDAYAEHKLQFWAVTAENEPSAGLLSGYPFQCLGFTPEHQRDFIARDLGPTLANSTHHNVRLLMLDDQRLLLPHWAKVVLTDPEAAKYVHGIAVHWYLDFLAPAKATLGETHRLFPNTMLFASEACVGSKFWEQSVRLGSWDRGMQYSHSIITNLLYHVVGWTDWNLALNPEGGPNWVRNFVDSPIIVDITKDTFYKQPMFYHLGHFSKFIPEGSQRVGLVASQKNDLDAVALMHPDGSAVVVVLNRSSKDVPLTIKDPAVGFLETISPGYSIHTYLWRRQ
Chain of Glucocorticoid receptor (Homo sapiens) (P04150 whole entry, looked up, the tested form may be a part): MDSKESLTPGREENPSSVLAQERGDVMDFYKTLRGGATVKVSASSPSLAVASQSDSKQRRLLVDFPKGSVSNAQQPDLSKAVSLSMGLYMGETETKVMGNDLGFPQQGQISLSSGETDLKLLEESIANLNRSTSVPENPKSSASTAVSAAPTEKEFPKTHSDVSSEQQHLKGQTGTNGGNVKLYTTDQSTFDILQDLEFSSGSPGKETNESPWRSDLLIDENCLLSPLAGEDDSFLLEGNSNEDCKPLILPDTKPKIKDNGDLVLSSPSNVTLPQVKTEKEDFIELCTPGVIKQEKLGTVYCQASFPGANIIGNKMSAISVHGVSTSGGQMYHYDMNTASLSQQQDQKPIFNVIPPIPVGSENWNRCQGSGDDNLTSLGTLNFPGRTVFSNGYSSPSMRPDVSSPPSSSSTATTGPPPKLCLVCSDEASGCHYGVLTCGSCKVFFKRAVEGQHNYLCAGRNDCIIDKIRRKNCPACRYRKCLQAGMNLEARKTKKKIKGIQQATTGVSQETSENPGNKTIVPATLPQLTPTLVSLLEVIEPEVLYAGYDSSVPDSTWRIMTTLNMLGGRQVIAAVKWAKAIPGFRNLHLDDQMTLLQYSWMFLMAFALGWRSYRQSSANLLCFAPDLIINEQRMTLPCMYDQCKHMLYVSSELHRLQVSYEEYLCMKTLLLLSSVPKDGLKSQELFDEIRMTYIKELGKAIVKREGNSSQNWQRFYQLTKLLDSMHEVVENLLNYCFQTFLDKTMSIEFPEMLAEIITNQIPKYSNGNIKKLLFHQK
Chain of 3',5'-cyclic-AMP phosphodiesterase 4B (Homo sapiens) (Q07343 whole entry, looked up): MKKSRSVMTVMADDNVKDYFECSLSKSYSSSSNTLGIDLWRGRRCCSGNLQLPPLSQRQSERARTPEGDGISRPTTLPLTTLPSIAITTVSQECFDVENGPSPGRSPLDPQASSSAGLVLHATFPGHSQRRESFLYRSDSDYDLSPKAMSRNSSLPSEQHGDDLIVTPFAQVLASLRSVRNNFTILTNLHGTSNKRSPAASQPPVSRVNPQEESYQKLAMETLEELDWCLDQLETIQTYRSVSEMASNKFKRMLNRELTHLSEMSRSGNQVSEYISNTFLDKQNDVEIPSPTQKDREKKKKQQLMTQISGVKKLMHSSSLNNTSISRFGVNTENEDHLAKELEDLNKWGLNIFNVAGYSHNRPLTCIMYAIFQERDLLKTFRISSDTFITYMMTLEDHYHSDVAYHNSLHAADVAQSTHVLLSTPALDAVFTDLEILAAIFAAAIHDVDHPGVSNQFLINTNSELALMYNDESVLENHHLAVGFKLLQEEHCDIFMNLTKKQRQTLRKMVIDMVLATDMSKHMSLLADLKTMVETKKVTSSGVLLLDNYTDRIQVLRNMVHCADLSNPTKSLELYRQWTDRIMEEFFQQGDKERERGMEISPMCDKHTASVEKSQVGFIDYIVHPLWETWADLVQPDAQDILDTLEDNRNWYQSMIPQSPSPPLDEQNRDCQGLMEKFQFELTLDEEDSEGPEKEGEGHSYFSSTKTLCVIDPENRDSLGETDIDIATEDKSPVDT

O=C(O)CNC(=O)[C@H]1NC(C(F)(F)F)(C(F)(F)F)OC1(C(F)(F)F)C(F)(F)F
inactive: Potency [1] > 11.4 µM | activity change, negative = inhibition [2] -4.91% | activity change, negative = inhibition [3] 10.9% | activity, negative = inhibition [4] -14.7% | Potency [5] > 46 µM | Potency [6] > 9.22 µM | Potency [7] | Potency [8]

C=CCSc1nc2c(N)ncnc2n1[C@@H]1O[C@H](CO)[C@@H](O)[C@@H]1O
inactive: Potency [1] > 11.4 µM | activity change, negative = inhibition [2] 4.59% | activity change, negative = inhibition [3] 2.7% | activity, negative = inhibition [4] -1.09% | Potency [5] > 46 µM | Potency [6] > 9.22 µM | Potency [7] | Potency [8]

Cc1ccc(S(=O)(=O)OC2CCN(C)CC2)cc1
inactive: Potency [1] > 11.4 µM | activity change, negative = inhibition [2] 0.369% | activity change, negative = inhibition [3] 2.31% | activity, negative = inhibition [4] 3.66% | Potency [5] > 46 µM | Potency [6] > 9.22 µM | Potency [7] | Potency [8]

CC1=C(/C=C\C(=O)O)C(C)(C)CCC1
inactive: Potency [1] > 11.4 µM | activity change, negative = inhibition [2] 4.18% | activity change, negative = inhibition [3] 11.9% | activity, negative = inhibition [4] 0.469% | Potency [5] > 46 µM | Potency [6] > 9.22 µM | Potency [7] | Potency [8]

O=C(O)CN1C(=O)O[C@@H](c2ccccc2)C1=O
inactive: Potency [1] > 11.4 µM | activity change, negative = inhibition [2] -1.65% | activity change, negative = inhibition [3] 11.5% | activity, negative = inhibition [4] -12.2% | Potency [5] > 46 µM | Potency [6] > 9.22 µM | Potency [7] | Potency [8]

Cc1ccc(CN2CCN(Cc3ccc(C)o3)[C@@H](C)C2)o1
inactive: Potency [1] > 11.4 µM | activity change, negative = inhibition [2] -2.23% | activity change, negative = inhibition [3] -7.45% | activity, negative = inhibition [4] 1.61% | Potency [5] > 46 µM | Potency [6] > 9.22 µM | Potency [7] | Potency [8]

CC(=O)Nc1ccc(-c2cc(C(=O)O)c3cc4ccccc4cc3n2)cc1
inactive: Potency [1] > 11.4 µM | activity change, negative = inhibition [2] 7.67% | activity change, negative = inhibition [3] 5.02% | activity, negative = inhibition [4] -2.25% | Potency [5] > 46 µM | Potency [6] > 9.22 µM | Potency [7] | Potency [8]

C(CCc1nnc2c(n1)CCCC2)Cc1nnc2c(n1)CCCC2
inactive: Potency [1] > 11.4 µM | activity change, negative = inhibition [2] 6.86% | activity change, negative = inhibition [3] -8.87% | activity, negative = inhibition [4] 0.257% | Potency [5] > 46 µM | Potency [6] > 9.22 µM | Potency [7] | Potency [8]

COc1ncc2nc(C)c(=O)n(C)c2n1
inactive: Potency [1] > 11.4 µM | activity change, negative = inhibition [2] -15% | activity change, negative = inhibition [3] -2.54% | activity, negative = inhibition [4] -2.89% | Potency [5] > 9.22 µM | Potency [6] > 46 µM | Potency [7] | Potency [8]

O=c1c2ccccc2c2ccccc2c(=O)n1-c1cc2c3ccccc3ccc2c2ccccc12
inactive: Potency [1] > 11.4 µM | activity change, negative = inhibition [2] 13.5% | activity change, negative = inhibition [3] 2.31% | activity, negative = inhibition [4] -7.32% | Potency [5] > 46 µM | Potency [6] > 9.22 µM | Potency [7] | Potency [8]

N#CC(=NCCO)C1=C(O)c2ccccc2C1=O
inactive: Potency [1] > 11.4 µM | activity change, negative = inhibition [2] -1.5% | activity change, negative = inhibition [3] 17.6% | activity, negative = inhibition [4] 10.7% | Potency [5] > 46 µM | Potency [6] > 9.22 µM | Potency [7] | Potency [8]

c1ccc(B2OC[C@@H]3OB(c4ccccc4)O[C@H]([C@@H]4COB(c5ccccc5)O4)[C@@H]3O2)cc1
inactive: Potency [1] > 11.4 µM | activity change, negative = inhibition [2] -8.96% | activity change, negative = inhibition [3] 19.9% | activity, negative = inhibition [4] -6.35% | Potency [5] > 46 µM | Potency [6] > 9.22 µM | Potency [7] | Potency [8]

O=C1C(=O)c2ccccc2C(O)=C1Cc1ccccc1
inactive: Potency [1] > 11.4 µM | activity change, negative = inhibition [2] -5.11% | activity change, negative = inhibition [3] 4.13% | activity, negative = inhibition [4] -11.8% | Potency [5] > 46 µM | Potency [6] > 9.22 µM | Potency [7] | Potency [8]

S=c1nc(-c2nc(=S)[nH]c3c2CCCCCCCCCC3)c2c([nH]1)CCCCCCCCCC2
inactive: Potency [1] > 11.4 µM | activity change, negative = inhibition [2] -8.81% | activity change, negative = inhibition [3] 15.1% | activity, negative = inhibition [4] 9.8% | Potency [5] > 46 µM | Potency [6] > 9.22 µM | Potency [7] | Potency [8]

O=C(NC1(C(=O)O)CCCC1)c1ccccc1
inactive: Potency [1] > 11.4 µM | activity change, negative = inhibition [2] -4.54% | activity change, negative = inhibition [3] 12% | activity, negative = inhibition [4] 6.79% | Potency [5] > 46 µM | Potency [6] > 9.22 µM | Potency [7] | Potency [8]

CC(C)(SCc1ccccc1)[C@H](N)C(=O)O
inactive: Potency [1] > 11.4 µM | activity change, negative = inhibition [2] 0.115% | activity change, negative = inhibition [3] 12.4% | activity, negative = inhibition [4] 5.95% | Potency [5] > 46 µM | Potency [6] > 9.22 µM | Potency [7] | Potency [8]

CC(C)CCNc1ncnc2[nH]ncc12
inactive: Potency [1] > 11.4 µM | activity change, negative = inhibition [2] 6.28% | activity change, negative = inhibition [3] -25.7% | activity, negative = inhibition [4] -5.65% | Potency [5] > 46 µM | Potency [6] > 9.22 µM | Potency [7] | Potency [8]
